Measured values from publication PMC5540273 (PLoS ONE, 2017).
Several values for one entry are separate records, joined by “and”; a condition that tells them apart may be missing. Equal entries are not always repeated. Where two headings read alike, the source gives them in different places.

Experiments:
PAK6 = settings: n = 1
PAK7 = settings: n = 1
PCTK1 = tested on: T1, PCTK1; settings: concentration: 1 μM, replicates: in singlicate; n = 1
T1 construct: gene CDK16

PCTK2 = tested on: T2, PCTK2; settings: concentration: 1 μM, replicates: in singlicate; n = 1
T2 construct: gene CDK17

PCTK3 = tested on: T3, PCTK3; settings: n = 1
T3 construct: gene CDK18

PDGFRA = settings: n = 1
PDGFRB = settings: n = 1
PDPK1 = settings: n = 1
PFTAIRE2 = settings: n = 1
PFTK1 = tested on: T4, PFTK1; settings: n = 1
T4 construct: gene CDK14

PHKG1 = settings: concentration: 1 μM, replicates: in singlicate; n = 1
PHKG2 = settings: n = 1
PIK3C2B = settings: n = 1
PIK3C2G = settings: concentration: 1 μM, replicates: in singlicate; n = 1
PIK3CA = settings: concentration: 1 μM, replicates: in singlicate; n = 1
PIK3CB = settings: n = 1
PIK3CD = settings: n = 1
PIK3CG = settings: n = 1
PIK4CB = tested on: T5, PIK4CB; settings: n = 1
T5 construct: gene PI4KB

PIKFYVE = settings: concentration: 1 μM, replicates: in singlicate; n = 1
[1] = concentration: 1 μM, replicates: in singlicate
[2] = concentration: 1 μM,replicates: in singlicate, 1 µM
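Note: KINOMEscan kinase panel screen.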

COc1cc2ncnc(Nc3ccc4nc(-c5ccccc5)[nH]c4c3)c2cc1OC.Cl [GW282450]
%Inh (PAK6; [1]): 11% | %Inh (PAK7; [1]): 12% | %Inh (PCTK1): 0% | %Inh (PCTK2): 0% | %Inh (PCTK3; [1]): 1% | %Inh (PDGFRA; [1]): 0% | %Inh (PDGFRB; [1]): 28% | %Inh (PDPK1; [1]): 0% | %Inh (PFTAIRE2; [1]): 8% | %Inh (PFTK1; [1]): 19% | %Inh (PHKG1): 0% | %Inh (PHKG2; [1]): 6% | %Inh (PIK3C2B; [1]): 0% | %Inh (PIK3C2G): 0% | %Inh (PIK3CA): 0% | %Inh (PIK3CB; [1]): 0% | %Inh (PIK3CD; [1]): 0% | %Inh (PIK3CG; [1]): 0% | %Inh (PIK4CB; [1]): 0% | %Inh (PIKFYVE): 0%

Cn1ccc2ncnc(Oc3ccc(NC(=O)Nc4ccccc4)cc3)c21
%Inh (PAK6; [1]): 0% | %Inh (PAK7; [1]): 0% | %Inh (PCTK1): 1% | %Inh (PCTK2): 4% | %Inh (PCTK3; [1]): 1% | %Inh (PDGFRA; [1]): 97.6% | %Inh (PDGFRB; [1]): 100% | %Inh (PDPK1; [1]): 0% | %Inh (PFTAIRE2; [1]): 0% | %Inh (PFTK1; [1]): 0% | %Inh (PHKG1): 0% | %Inh (PHKG2; [1]): 0% | %Inh (PIK3C2B; [1]): 0% | %Inh (PIK3C2G): 22% | %Inh (PIK3CA): 0% | %Inh (PIK3CB; [1]): 16% | %Inh (PIK3CD; [1]): 0% | %Inh (PIK3CG; [1]): 0% | %Inh (PIK4CB; [1]): 0% | %Inh (PIKFYVE): 21%

Cc1ccc(-c2cc(-c3c[nH]nc3-c3ccccn3)ccn2)cc1 [GW684088]
%Inh (PAK6; [1]): 9% | %Inh (PAK7; [1]): 19% | %Inh (PCTK1): 0% | %Inh (PCTK2): 19% | %Inh (PCTK3; [1]): 40% | %Inh (PDGFRA; [1]): 7% | %Inh (PDGFRB; [1]): 22% | %Inh (PDPK1; [1]): 0% | %Inh (PFTAIRE2; [1]): 0% | %Inh (PFTK1; [1]): 32% | %Inh (PHKG1): 0% | %Inh (PHKG2; [1]): 27% | %Inh (PIK3C2B; [1]): 0% | %Inh (PIK3C2G): 1% | %Inh (PIK3CA): 2% | %Inh (PIK3CB; [1]): 8% | %Inh (PIK3CD; [1]): 1% | %Inh (PIK3CG; [1]): 4% | %Inh (PIK4CB; [1]): 2% | %Inh (PIKFYVE): 30%

C[C@@H]1CCCCN1c1cc(-c2ccc3c(N)n[nH]c3c2)nc(N)n1 [GSK2258759]
%Inh (PAK6; [1]): 0% | %Inh (PAK7; [1]): 0% | %Inh (PCTK1): 5% | %Inh (PCTK2): 0% | %Inh (PCTK3; [1]): 0% | %Inh (PDGFRA; [1]): 0% | %Inh (PDGFRB; [1]): 6% | %Inh (PFTAIRE2; [1]): 3% | %Inh (PFTK1; [1]): 17% | %Inh (PHKG1): 0% | %Inh (PHKG2; [1]): 0% | %Inh (PIK3C2B; [1]): 0% | %Inh (PIK3C2G): 0% | %Inh (PIK3CA): 0% | %Inh (PIK3CB; [1]): 0% | %Inh (PIK3CD; [1]): 0% | %Inh (PIK3CG; [1]): 0% | %Inh (PIK4CB; [1]): 0% | %Inh (PIKFYVE): 7%

NC(=O)c1nnc2ccccc2c1N
%Inh (PAK6; [1]): 4% | %Inh (PAK7; [1]): 0% | %Inh (PCTK1): 6% | %Inh (PCTK2): 0% | %Inh (PCTK3; [1]): 7% | %Inh (PDGFRA; [1]): 12% | %Inh (PDGFRB; [1]): 9% | %Inh (PDPK1; [1]): 7% | %Inh (PFTAIRE2; [1]): 14% | %Inh (PFTK1; [1]): 5% | %Inh (PHKG1): 0% | %Inh (PHKG2; [1]): 10% | %Inh (PIK3C2B; [1]): 40% | %Inh (PIK3C2G): 14% | %Inh (PIK3CA): 40% | %Inh (PIK3CB; [1]): 0% | %Inh (PIK3CD; [1]): 39% | %Inh (PIK3CG; [1]): 44% | %Inh (PIK4CB; [1]): 1% | %Inh (PIKFYVE): 4%

Cc1cccc(-c2nc(-c3ccc(S(C)(=O)=O)cc3)sc2-c2ccnc(NCCc3ccccc3)c2)c1
%Inh (PAK6; [1]): 5% | %Inh (PAK7; [1]): 5% | %Inh (PCTK1): 15% | %Inh (PCTK2): 3% | %Inh (PCTK3; [1]): 0% | %Inh (PDGFRA; [1]): 89% | %Inh (PDGFRB; [1]): 100% | %Inh (PDPK1; [1]): 17% | %Inh (PFTAIRE2; [1]): 5% | %Inh (PFTK1; [1]): 0% | %Inh (PHKG1): 0% | %Inh (PHKG2; [1]): 9% | %Inh (PIK3C2B; [1]): 0% | %Inh (PIK3C2G): 18% | %Inh (PIK3CA): 1% | %Inh (PIK3CB; [1]): 11% | %Inh (PIK3CD; [1]): 26% | %Inh (PIK3CG; [1]): 17% | %Inh (PIK4CB; [1]): 0% | %Inh (PIKFYVE): 0%

CSc1nn2c(=O)cc(N3CCOCC3)nc2n1Cc1cccc(C(F)(F)F)c1C [GSK2363608]
%Inh (PAK6; [2]): 12% and 0% | %Inh (PAK7; [2]): 1% and 0% | %Inh (PCTK1): 2% | %Inh (PCTK2): 0% | %Inh (PCTK3; [2]): 0% and 5% | %Inh (PDGFRA; [2]): 15% and 0% | %Inh (PDGFRB; [2]): 12% and 8% | %Inh (PDPK1; [2]): 7% and 0% | %Inh (PFTAIRE2; [2]): 23% and 6% | %Inh (PFTK1; [2]): 21% and 6% | %Inh (PHKG1): 0% | %Inh (PHKG2; [2]): 5% and 0% | %Inh (PIK3C2B; [2]): 25% and 20% | %Inh (PIK3C2G): 0% | %Inh (PIK3CA): 9% | %Inh (PIK3CB; [2]): 97% and 100% | %Inh (PIK3CD; 1 µM): 94.4% and 94.3% | %Inh (PIK3CG; [2]): 17% and 16% | %Inh (PIK4CB; [2]): 14% and 4% | %Inh (PIKFYVE): 0%

COc1ccc2nc(-c3cccc(C)n3)nc(Nc3ccncc3)c2c1 [GSK204919]
%Inh (PAK6; [1]): 0% | %Inh (PAK7; [1]): 1% | %Inh (PCTK1): 5% | %Inh (PCTK2): 0% | %Inh (PCTK3; [1]): 36% | %Inh (PDGFRA; [1]): 0% | %Inh (PDGFRB; [1]): 25% | %Inh (PDPK1; [1]): 12% | %Inh (PFTAIRE2; [1]): 0% | %Inh (PFTK1; [1]): 14% | %Inh (PHKG1): 0% | %Inh (PHKG2; [1]): 0% | %Inh (PIK3C2B; [1]): 3% | %Inh (PIK3C2G): 0% | %Inh (PIK3CA): 0% | %Inh (PIK3CB; [1]): 0% | %Inh (PIK3CD; [1]): 0% | %Inh (PIK3CG; [1]): 0% | %Inh (PIK4CB; [1]): 5% | %Inh (PIKFYVE): 81%
